aDG glyco act: increases alpha dystroglycan glycosylation | Pro5-aDG cells, alpha-DG glycosylation AlphaScreen (IIH6); 0% Pro5, 100% B10-LARGE cell signal | activation, % at 10 µM | 0.22% of 360,000 active | AID 624168;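 active = activation of at least 8% versus controls, or a plate z-score of at least 8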;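 also: Pro5 are CHO cells carrying HIG-tagged alpha-DG that lacks glycosylation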
CR mimetic SO: lowers age-related superoxide in aged yeast cells; S. cerevisiae aged cells, superoxide DHE fluorescence; stronger effect = lower value; superoxide response (% of plate mean), % at 10 µM; 0.18% of 330,000 active; AID 2690;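 active = superoxide response under a set limit, about three screen SD below normal, cut at about 65% in these data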;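 also: yeast aged for seven days with compound at 30 °C before DHE staining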
MPTP block: inhibitors of mitochondrial permeability transition pore | inhibition, % at 10 µM | 1.4% of 360,000 active | isolated mouse mitochondria, Ca2+ swelling absorbance, 30 min;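 active = inhibition of 50% or more, scaled per plate between neutral and stimulator controls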
H9c2 protect: protects H9c2 cardiomyocytes from peroxide injury; H2O2 injury protection, ATPLite, 2 h; protection from H2O2 cell death, % at 20 µM; 0.63% of 360,000 active;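 active = compounds giving at least 50% protection of heart cells from peroxide-induced death in the single-dose screen, raw or plate-pattern-corrected value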
SUMO Mot1 rescue: blocks SUMOylation pathway, rescuing yeast Mot1-301 growth; S. cerevisiae Mot1-301 growth rescue, ATP luminescence, 38.5C; percent above DMSO median, 100 means doubled; growth rescue, % at 18.8 µM; 1% of 320,000 active; AID 2716;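 active = every valid replicate shows activation above 250% relative to neutral control wells; inactive = the rest, any valid replicate at or below 250%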
FAS-TE inh: FAS thioesterase (human) inhibition; recombinant FAS-TE, OMFH fluorogenic substrate, fluorescence endpoint; 0.67% of 360,000 active; AID 602261; P49327; inhibition, % at 15 µM;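 active = compounds whose normalised, plate-corrected inhibition of enzyme fluorescence in the single-dose primary screen is 50% or more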
Yeast Mot1 SUMO: SUMO pathway inhibitors in yeast Mot1-301 growth | shares compounds with SUMO Mot1 rescue | AID 493004 | S. cerevisiae Mot1-301 galactose growth, ATP luminescence, 24 h; -100 = growth of slx-deleted rescue strain | growth activity, percent, % at 42 µM | 2,300 tested, under 10 active;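 active = Signal drops as the depositor expects, and the fitted half-maximal dose is no more than ten times the top valid tested dose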;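 also: more negative values mean stronger growth rescue toward the control strain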
Numbers stand for hits; n = inactive; x = no result shown; + = active, no number. Most compounds without a hit are left out; they make up all but 3.8% or so of the library.

SMILES	aDG glyco act	CR mimetic SO	MPTP block	H9c2 protect	SUMO Mot1 rescue	FAS-TE inh	Yeast Mot1 SUMO
Cc1cc(OCC(=O)NCC2CCC(C(=O)O)CC2)c2c(C)c(C)c(=O)oc2c1 (stereo not given)	n	n	n	n	358.5	n	n
Cc1ccc(N(Cc2ccccc2)C(=O)c2cc(S(=O)(=O)N3CCOCC3)ccc2F)cc1	n	n	n	n	n	n	x
CCOC(=O)C1ON2CCCCC2C1(O)C(F)(F)F (stereo not given)	n	n	n	n	528.2	n	n
Cc1c(NP(=O)(c2ccc(Br)cc2)c2ccc(Br)cc2)c(=O)n(-c2ccccc2)n1C	n	n	n	n	381	n	n
CCOC(=O)C(C)(C)Sc1nc2c(cnn2-c2ccc(C)cc2)c(=O)[nH]1	n	n	n	n	373	n	n
O=S(=O)(c1ccc(SCc2c(F)cccc2Cl)nc1)N1CCCC1	n	x	n	n	x	n	x
CC(C)(C)n1nnnc1C(c1ccccc1)N1CCN(c2ccccn2)CC1 (stereo not given)	n	x	n	x	x	n	x
CCC1OC2(C)OC(=N)C1(C#N)C(C#N)(C#N)C2c1ccccc1 (stereo not given)	n	n	n	n	n	n	x
Cc1ccc(CN2CC(C(=O)Nc3cccc(C)n3)CC2=O)cc1 (stereo not given)	n	n	n	n	n	n	x
O=C(CNS(=O)(=O)c1ccc([N+](=O)[O-])cc1)N/N=C\c1ccc(O)cc1	n	n	n	n	n	n	x
Cc1ccc(SCCNC(=O)CN2C(=O)c3ccccc3S2(=O)=O)cc1	n	n	n	n	398	n	n
Cc1ccc(N(CC(=O)NC2CCCC2)C(=O)CCC(=O)Nc2ccccn2)cc1C	n	n	n	n	439.1	n	n
COc1cc2c(cc1OC)C(CNC(=O)C=Cc1ccccc1)C2 (stereo not given)	n	x	n	n	x	n	x
COc1ccccc1Nc1nc(C)cc(C)c1C(N)=O	n	n	n	n	n	n	x
CCc1cc(=O)n2c([nH]c3ccccc32)c1C#N	n	n	n	n	n	n	x
COCC(=O)n1nc(NCc2ccc(OC)cc2)nc1NCc1ccc(OC)cc1	n	n	n	n	394	n	n
N#Cc1ccc(N)cc1OCCCN1CCCCC1	n	x	n	n	x	n	x
CN(C)CCNC(=O)c1c(O)c2c([nH]c1=O)CCCC2	n	n	n	n	629.5	n	n
O=C(NC(=S)NNC(=O)c1ccccc1O)c1cccc([N+](=O)[O-])c1	n	n	n	n	368	n	n
COc1ccc(CN2CCN(C(=O)c3cc(-c4cccnc4)nc4ccc(Cl)cc34)CC2)c(OC)c1OC	n	n	n	n	510	n	n
COc1ccc2c(c1OC)C(C1c3c(cc4c(c3OC)OCO4)CCN1C)OC2=O (stereo not given)	n	n	n	n	n	n	x
Cc1ccc(NC(=O)c2ccc3c(c2)C(=O)N(c2ccccc2C)C3=O)nc1	n	n	n	n	n	n	x
COc1cccc(C(=O)NCc2ccc(-c3nc4ccccc4s3)cc2)c1	n	n	n	n	375	n	n
Cc1ccc(-c2nc3ccc(Cl)cn3c2Cc2cccc(Cl)c2)cc1	n	x	n	n	x	n	x
Nc1ccn(C2OC(CCl)C(O)C2O)c(=O)n1 (stereo not given)	n	x	n	n	x	n	x
SMILES	aDG glyco act	CR mimetic SO	MPTP block	H9c2 protect	SUMO Mot1 rescue	FAS-TE inh	Yeast Mot1 SUMO
O=C(CSc1nc(=O)n2ccccc2n1)N1CCN(c2ccccc2)CC1	n	n	n	n	559	n	n
Cc1cccc(Nc2c(O)nc[nH]c2=O)c1	n	x	n	n	x	n	x
Cc1cccc(NC(=S)NC(=O)/C=C/c2ccco2)c1	n	n	n	n	706	n	n
Cc1ccc(CSc2nc(N)cc(=O)[nH]2)cc1	n	n	n	n	n	n	x
COCCN1C[C@@H](CO)O[C@@H](n2cnc3c(NCc4ccco4)ncnc32)C1	n	x	n	n	x	n	x
COc1ccc(C(=O)c2c(C)c3cc(C)ccc3n2CC(O)CN2CCOCC2)cc1 (stereo not given)	n	n	n	n	924	n	n
CC1=C(C(=O)OCc2ccccc2)C(c2cccc(F)c2)NC(=O)N1 (stereo not given)	n	n	n	n	611.2	n	n
CC1(C)C=C(c2ccc(O)cc2)CC(C)(C)N1	n	n	n	n	660	n	n
Cc1ccn2cc(-c3cnoc3C)nc2c1	n	n	n	n	691.6	n	n
CC1(C)Cc2c(c(N3CCCC3)nc3sc4c(N5CCN(CCO)CC5)ncnc4c23)CO1	n	n	n	n	706.7	n	n
CSc1nc2nc(Cl)c(Cl)nc2[nH]1	n	x	n	n	x	n	x
CC1CCCC(NC(=O)CCC(=O)NCc2ccccc2)C1C (stereo not given)	n	n	n	n	n	n	x
Nc1nnnn1CC(=O)N/N=C/c1cccs1	n	n	n	n	626.9	n	n
COc1ccc(S(=O)(=O)N(C)C[C@H]2Oc3c(NC(=O)CCC(F)(F)F)cccc3C(=O)N([C@H](C)CO)C[C@@H]2C)cc1	n	n	n	n	n	n	x
O=C(c1ccc([N+](=O)[O-])o1)N1CCN(Cc2ccccc2)CC1	n	n	n	n	n	n	x
CCc1ccc2c(c1)C(c1ccc([N+](=O)[O-])cc1)=NNC(c1ccc(C)cc1)=N2	n	n	n	n	407	n	n
O=C1OCc2cc(NS(=O)(=O)c3cccs3)ccc21	n	n	n	n	411	n	n
CC1(c2nnnn2Cc2ccccc2)CCC(=O)N1CC1CCCCC1 (stereo not given)	n	x	n	x	x	n	x
Nc1ncnc2nc(SCC(=O)N3CCN(c4ccccc4)CC3)[nH]c12	n	n	n	n	+	n	n
N/C(=N\OC(=O)CCC1CCCC1)c1ccc([N+](=O)[O-])cc1	n	n	n	n	597.2	n	n
Cc1nc2c(-c3ccccc3)c(C)[nH]n2c(=O)c1Cc1ccccc1	n	n	n	n	n	n	x
COC(=O)c1ccc(NC(=O)CCN2CCN(c3ccccc3)CC2)cc1	n	n	n	n	520	n	n
CN(C(=O)c1cncc(Br)c1)C1C2CC3CC(C2)CC1C3 (stereo not given)	n	n	n	n	780	n	n
COc1ccc(-c2csc(NC(=O)C3CSC4(C)CCC(=O)N34)n2)cc1 (stereo not given)	n	n	n	n	391	n	n
CCn1cc(C(=O)N(C)c2ccc(OC)cc2OC)c2cc(OC)c(OC)cc2c1=O	n	n	n	n	415.0	n	n

High-throughput results from PubChem BioAssay.
